Tau ThT inhib – blocks human tau fibril formation measured by thioflavin T; hit rate 2.1% among 270,000; P10636; recombinant tau K18 P301L, heparin-induced fibrillization, ThT fluorescence; AID 1460; Potency, µM (doses to about 57.4 µM), hits mostly inhibitors; note: nearly all actives have a fitted effect of over 55% in size
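In this qHTS, human K18 P301L tau is incubated with compound and heparin for 6 hr at 37 C, and Thioflavin T fluorescence then reports fibril load.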
Luc counter – counter-screen: inhibitors of Kinase-Glo firefly luciferase; hit rate 0.28% among 200,000; Kinase-Glo luciferase, ATP luminescence, 8 min; Potency, µM (doses to about 38.3 µM), usual class: inhibitors; AID 1379; Q27757; note: nearly all actives have a fitted effect of over 60% in size
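Inhibition of Kinase-Glo luciferase light generation was assessed at 10 uM ATP in pH 7.2 imidazole buffer, with luminescence measured after eight minutes at ambient temperature.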
Tau fibril FP – inhibitors of human tau fibril formation; P10636; AID 1468; K18 P301L tau heparin fibrillization, Alexa594 FP, 6 h; hit rate 0.39% among 280,000; Potency, µM (titrated, usually from 57.7 µM), hits mostly inhibitors; note: nearly all actives have a fitted effect of over 55% in size
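Heparin (20 uM) drove fibril formation of recombinant tau K18 P301L, 15 uM unlabeled with 0.24 uM Alexa 594 label, for 6 hr at 37 C in 100 mM sodium acetate pH 7. Fluorescence polarization (555/632 nm) read 1 hr after 30 uM ThT.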
Tau fluor cs – counter-screen for tau fibril formation inhibitors; tau K18 P301L (four-repeat tau fragment) Alexa594 fluorescence, heparin fibrillization; Potency, µM (series often up to 57.7 µM); hit rate 0.93% among 280,000; AID 1463; note: nearly all actives have a fitted effect of over 55% in size
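Human K18 P301L tau (15 uM unlabeled plus 0.24 uM Alexa 594-labeled, final) in 100 mM sodium acetate pH 7 was mixed with compound and 20 uM heparin and incubated 6 hr at 37 C.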
NPSR antag – antagonists of human neuropeptide S receptor cAMP signaling | Q6W5P4 | CHO-NPSR cells, cAMP TR-FRET, antagonist mode | Potency, µM (top dose mostly 38.3 µM), most hits filed as inhibitors | hit rate 1% among 220,000 | AID 1461; note: nearly all actives have a fitted effect of over 50% in size
Target sequence (Q6W5P4 whole entry, looked up): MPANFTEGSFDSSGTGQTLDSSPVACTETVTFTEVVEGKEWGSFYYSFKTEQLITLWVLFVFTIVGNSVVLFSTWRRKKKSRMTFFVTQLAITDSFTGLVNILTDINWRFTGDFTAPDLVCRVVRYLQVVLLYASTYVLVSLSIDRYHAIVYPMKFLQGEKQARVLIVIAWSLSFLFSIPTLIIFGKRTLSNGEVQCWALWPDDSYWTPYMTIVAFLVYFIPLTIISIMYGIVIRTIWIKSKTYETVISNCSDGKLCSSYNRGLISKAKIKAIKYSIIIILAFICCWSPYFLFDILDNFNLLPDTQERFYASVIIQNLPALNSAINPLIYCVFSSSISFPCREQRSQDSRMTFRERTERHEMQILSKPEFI
Of the large screens only hits and unclear results are named; the others gave an inactive call; [ ] = dose if it differs, or a comment. An excerpt weighted towards active compounds, which were near 3.3% of everything screened. Calls come from the whole dose curve; as a rule, active = well fitted curve in the direction sought with a large enough effect; inconclusive = small, poorly fitted or top-dose-only effect, or another doubt; inactive = no such curve, though single readings can be large; an effect the other way counts as inactive or inconclusive.

CC(C)(C)C1CCc2onc(C(=O)Nc3sc4c(c3C#N)CCCC4)c2C1 (stereo not drawn)	Tau ThT inhib 31.6µM, Tau fibril FP inconclusive (no result: Luc counter, NPSR antag)
O=C(C1CC1)N1CCc2cc(Br)cc(S(=O)(=O)N3CCN(c4cccc(C(F)(F)F)c4)CC3)c21	Tau fibril FP inconclusive (no result: Luc counter, NPSR antag)
Cc1nc2ccccn2c(=O)c1NC(=O)c1ccccc1Cl	none (no result: Luc counter, NPSR antag)
COc1ccc(OC)c(/C=N/Nc2nncn2/N=C/c2cc(OC)ccc2OC)c1	Tau ThT inhib inconclusive
O=C(N/N=C/c1c(O)ccc2ccccc12)c1cccc(C(F)(F)F)c1	Tau ThT inhib inconclusive, Tau fibril FP inconclusive, Tau fluor cs 8.91µM[quencher]
COc1ccccc1-c1cc(C(=O)Nc2sc3c(c2C#N)CCCC3)no1	Tau ThT inhib 35.5µM, Tau fibril FP inconclusive (no result: Luc counter, NPSR antag)
Cc1cc2c(NC(=O)Nc3ccc(C(C)(C)C)cc3)cccc2nn1	Tau fibril FP 35µM, Tau fluor cs 16µM[quencher], NPSR antag inconclusive (no result: Luc counter)
COc1ccc(NC(=O)CSC2=Nc3ccccc3C3=NC(CC(=O)NCc4ccc5c(c4)OCO5)C(=O)N23)cc1 (stereo not drawn)	none (no result: Luc counter, NPSR antag)
O=C1N=C(N2CCN(c3ccccc3)CC2)S/C1=C/c1ccco1	Tau ThT inhib inconclusive (no result: Luc counter)
O=S(=O)(Cc1c(F)cccc1Cl)c1ncn[nH]1	none
CC1CCN(S(=O)(=O)c2cn(CC(=O)Nc3ccc(F)cc3)c(=O)c3ccccc23)CC1	Tau fibril FP inconclusive, Tau fluor cs inconclusive (no result: Luc counter, NPSR antag)
Cc1cn2c(=O)cc(COC(=O)c3cccc(NC(=O)COc4ccccc4)c3)nc2s1	Tau ThT inhib inconclusive (no result: Luc counter, NPSR antag)
Clc1cccc(-n2ncc3c(NCCCN4CCOCC4)ncnc32)c1	none (no result: Luc counter, NPSR antag)
O=C1CC(SC(=NCc2ccc3c(c2)OCO3)Nc2ccccc2)C(=O)N1 (stereo not drawn)	Tau fibril FP inconclusive
COc1ccc(-n2nc3c(N4CCCC(C(=O)NCc5cccc(F)c5)C4)nnc(C)c3c2C)cc1 (stereo not drawn)	Tau ThT inhib inconclusive (no result: Luc counter, NPSR antag)
CCOc1ccc2nc(/N=C/c3c(C)[nH]n(-c4ccccc4)c3=O)sc2c1	Tau ThT inhib 14.1µM, Luc counter inconclusive, Tau fibril FP inconclusive, Tau fluor cs inconclusive
CC(C)NC(=O)c1ccc2c(c1)N(Cc1cccc(Cl)c1)C(=O)c1ccccc1S2=O (stereo not drawn)	none (no result: Luc counter, NPSR antag)
COc1cc(NS(=O)(=O)c2ccc(NC(=S)NC(=O)/C=C/c3ccco3)cc2)ncn1	Tau ThT inhib inconclusive, NPSR antag 10µM
Cc1[nH][nH]c(=O)c1C(c1ccc(-c2ccc(F)cc2)o1)c1c(C)[nH][nH]c1=O	Tau ThT inhib 7.94µM, Tau fibril FP inconclusive
On1c2c(c3c4nonc4ccc31)CCCC2	Tau ThT inhib 7.94µM, Tau fibril FP inconclusive, Tau fluor cs inconclusive
Brc1ccc2[nH]c3c(N4CCc5ccccc5C4)ncnc3c2c1	Tau fluor cs 11µM[quencher], NPSR antag inconclusive
CC(C)C1Cc2c(C#N)c(N)sc(=S)c2CO1 (stereo not drawn)	Tau ThT inhib 20µM, Tau fluor cs inconclusive, NPSR antag inconclusive
COc1cc(/C=N/NC(=O)/C(=C\c2ccc([N+](=O)[O-])cc2)NC(=O)c2ccccc2)cc(OC)c1O	Tau ThT inhib 28µM, Tau fluor cs inconclusive
COc1ccc(-c2c([C@H]3[C@H]4C=CC[C@@H](C)[C@@H]4C(=O)N3Cc3ccccc3)ccc3ccccc23)cc1OC	NPSR antag 6.3µM (no result: Luc counter)
O=C(COc1ccccc1Cl)Nc1nc(-c2ccc(F)cc2)ns1	Tau fibril FP inconclusive (no result: Luc counter, NPSR antag)
COc1ccccc1/C=C/C=N/n1c(-c2n[nH]c3c2CCC3)n[nH]c1=S	Tau ThT inhib inconclusive, Tau fluor cs inconclusive (no result: Luc counter)
COc1ccc(N2C(=O)CS(=O)(=O)C23C(=O)N(Cc2c(F)cccc2Cl)c2ccccc23)cc1 (stereo not drawn)	none (no result: Luc counter, NPSR antag)
Cc1ccc(S(=O)(=O)NCc2nc3cccnc3n2Cc2ccccc2Cl)c(C)c1	none (no result: Luc counter, NPSR antag)
O=C(NCCCN1CCCCCC1)C(c1ccccc1)C1CCCCC1 (stereo not drawn)	none (no result: Luc counter, NPSR antag)
COc1ccccc1C(=O)NC(=S)NNC(=O)c1sc2ccccc2c1Cl	Tau fibril FP inconclusive
COc1cccc(/C=N/N2C(=O)CSC2=S)c1O	Tau ThT inhib 16µM, Tau fibril FP inconclusive, Tau fluor cs inconclusive
COc1ccc(NC(=O)Cn2nnc(-c3ccccc3NS(=O)(=O)c3ccccc3)n2)cc1	Tau fibril FP 16µM, Tau fluor cs inconclusive
CCN1C(=O)c2cccc3c(NS(=O)(=O)c4ccc(NC(C)=O)cc4)ccc1c23	none
CCOC(=O)c1ccc(NC(=O)Nc2ccc3c4c(cccc24)C(=O)N3CC)cc1	Tau ThT inhib inconclusive, Tau fluor cs 3.16µM[quencher]

Source: PubChem BioAssay
